According to the supplement of paper PMC11732987, “Enantioselective OTUD7B fragment discovery through chemoproteomics screening and high-throughput optimisation” (Communications Chemistry, 2025):

Key:
Experiment in all cases: log2 ratio of Biotin-Ahx-Ub-VS probe labelling (fragment/DMSO); higher = less target engagement (more negative = stronger competition), active = hit call of the paper (q ≤ 0.05, log2 ratio ≤ -1)
Conditions in all cases: compound concentration: 200 uM; treatment time: 3 h
[1] = molecular target: USP9X (UniProt Q93008)
USP9X, sequence (Q93008 whole entry, the tested form may be a part): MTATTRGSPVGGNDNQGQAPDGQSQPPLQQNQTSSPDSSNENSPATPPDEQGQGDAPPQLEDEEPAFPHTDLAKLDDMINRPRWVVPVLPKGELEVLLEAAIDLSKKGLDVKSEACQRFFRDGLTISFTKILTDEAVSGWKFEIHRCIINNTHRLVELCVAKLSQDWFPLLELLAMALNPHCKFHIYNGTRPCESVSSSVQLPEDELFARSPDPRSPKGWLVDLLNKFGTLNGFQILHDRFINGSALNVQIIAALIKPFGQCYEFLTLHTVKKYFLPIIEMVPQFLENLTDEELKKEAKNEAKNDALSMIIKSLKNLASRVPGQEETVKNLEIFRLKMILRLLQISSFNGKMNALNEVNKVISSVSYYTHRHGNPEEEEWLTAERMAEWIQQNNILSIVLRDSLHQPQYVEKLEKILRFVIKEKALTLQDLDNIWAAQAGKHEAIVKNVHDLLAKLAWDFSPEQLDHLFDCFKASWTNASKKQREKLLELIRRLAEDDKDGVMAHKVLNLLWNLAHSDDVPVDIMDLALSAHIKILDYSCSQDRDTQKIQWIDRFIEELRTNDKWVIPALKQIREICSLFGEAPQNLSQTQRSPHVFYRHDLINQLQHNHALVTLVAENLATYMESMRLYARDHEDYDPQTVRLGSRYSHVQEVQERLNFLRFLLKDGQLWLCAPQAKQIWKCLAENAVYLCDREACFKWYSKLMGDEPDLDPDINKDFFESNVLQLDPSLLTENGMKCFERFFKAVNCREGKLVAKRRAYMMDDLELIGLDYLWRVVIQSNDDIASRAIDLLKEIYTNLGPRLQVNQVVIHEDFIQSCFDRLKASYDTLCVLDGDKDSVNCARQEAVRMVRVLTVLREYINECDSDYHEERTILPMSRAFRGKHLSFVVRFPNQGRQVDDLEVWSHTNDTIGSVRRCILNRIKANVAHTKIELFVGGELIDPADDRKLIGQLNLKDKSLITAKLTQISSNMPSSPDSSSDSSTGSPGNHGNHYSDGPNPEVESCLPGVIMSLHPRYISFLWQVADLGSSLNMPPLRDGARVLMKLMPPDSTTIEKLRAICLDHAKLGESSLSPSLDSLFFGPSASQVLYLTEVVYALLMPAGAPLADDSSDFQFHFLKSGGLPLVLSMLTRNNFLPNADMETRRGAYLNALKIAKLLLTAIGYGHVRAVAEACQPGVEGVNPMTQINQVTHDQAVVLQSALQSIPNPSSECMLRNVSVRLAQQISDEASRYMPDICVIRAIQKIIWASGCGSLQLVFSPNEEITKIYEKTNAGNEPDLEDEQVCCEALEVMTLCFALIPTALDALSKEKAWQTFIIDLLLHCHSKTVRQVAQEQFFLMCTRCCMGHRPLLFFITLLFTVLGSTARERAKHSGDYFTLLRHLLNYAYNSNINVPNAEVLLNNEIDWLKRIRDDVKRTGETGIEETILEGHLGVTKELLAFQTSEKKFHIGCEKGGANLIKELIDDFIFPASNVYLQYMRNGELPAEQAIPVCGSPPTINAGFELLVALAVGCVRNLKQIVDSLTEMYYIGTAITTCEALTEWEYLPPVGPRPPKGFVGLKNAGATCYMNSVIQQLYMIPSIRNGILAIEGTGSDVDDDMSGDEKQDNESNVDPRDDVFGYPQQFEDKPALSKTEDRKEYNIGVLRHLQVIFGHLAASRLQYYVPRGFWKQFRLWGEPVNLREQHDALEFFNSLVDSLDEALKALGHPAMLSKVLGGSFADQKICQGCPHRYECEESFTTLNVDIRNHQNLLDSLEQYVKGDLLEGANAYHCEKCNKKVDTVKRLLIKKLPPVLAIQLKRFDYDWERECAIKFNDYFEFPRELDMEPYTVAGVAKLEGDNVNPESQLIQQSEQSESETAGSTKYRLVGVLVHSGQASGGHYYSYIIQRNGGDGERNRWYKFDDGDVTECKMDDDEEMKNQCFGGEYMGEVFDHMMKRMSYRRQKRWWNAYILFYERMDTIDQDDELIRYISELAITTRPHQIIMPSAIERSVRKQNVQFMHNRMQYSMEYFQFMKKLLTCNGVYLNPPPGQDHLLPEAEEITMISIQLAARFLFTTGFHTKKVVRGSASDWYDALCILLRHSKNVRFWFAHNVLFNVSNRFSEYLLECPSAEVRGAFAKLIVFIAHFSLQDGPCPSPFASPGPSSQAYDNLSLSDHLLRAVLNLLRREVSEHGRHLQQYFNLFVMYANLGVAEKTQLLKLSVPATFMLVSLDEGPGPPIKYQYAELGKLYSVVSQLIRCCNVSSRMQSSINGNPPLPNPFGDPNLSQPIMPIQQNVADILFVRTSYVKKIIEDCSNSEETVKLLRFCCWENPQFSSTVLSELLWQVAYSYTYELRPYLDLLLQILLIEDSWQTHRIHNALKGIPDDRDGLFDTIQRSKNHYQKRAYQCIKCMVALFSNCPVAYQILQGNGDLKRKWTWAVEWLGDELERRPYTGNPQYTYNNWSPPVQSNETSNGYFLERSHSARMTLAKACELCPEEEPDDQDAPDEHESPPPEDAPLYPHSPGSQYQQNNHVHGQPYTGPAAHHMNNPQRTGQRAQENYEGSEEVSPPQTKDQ
How it was run: (§1)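 HEK293T lysate (495 µg per sample, in Tris/CHAPS/IGEPAL buffer with protease inhibitors) was exposed in triplicate for 3 h to fragment at 200 µM or to vehicle, then to Biotin-Ahx-Ub-VS at 0.5 µM final for 1 h. Labelled DUBs were enriched on NeutrAvidin, digested with LysC and trypsin, and analysed by diaPASEF LC-MS/MS. Spectronaut label-free quantities were normalised to the global median, and values are average log2 ratios of fragment over vehicle from an unpaired t-test. Only proteins with ≥2 unique peptides were used.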

[2] = molecular target: UniProt O00487
UniProt O00487, sequence (O00487 whole entry): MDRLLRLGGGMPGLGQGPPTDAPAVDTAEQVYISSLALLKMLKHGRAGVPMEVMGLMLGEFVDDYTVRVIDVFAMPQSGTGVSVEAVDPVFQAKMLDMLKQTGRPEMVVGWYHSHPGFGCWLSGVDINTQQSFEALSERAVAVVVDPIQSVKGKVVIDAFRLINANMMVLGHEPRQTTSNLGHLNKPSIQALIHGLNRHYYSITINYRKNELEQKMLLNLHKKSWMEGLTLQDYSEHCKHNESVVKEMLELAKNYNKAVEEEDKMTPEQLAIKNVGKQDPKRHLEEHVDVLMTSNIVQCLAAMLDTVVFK
How it was run: as §1

[3] = molecular target: UniProt O00507
How it was run: as §1

[4] = molecular target: UniProt P51784
UniProt P51784, sequence (P51784 whole entry): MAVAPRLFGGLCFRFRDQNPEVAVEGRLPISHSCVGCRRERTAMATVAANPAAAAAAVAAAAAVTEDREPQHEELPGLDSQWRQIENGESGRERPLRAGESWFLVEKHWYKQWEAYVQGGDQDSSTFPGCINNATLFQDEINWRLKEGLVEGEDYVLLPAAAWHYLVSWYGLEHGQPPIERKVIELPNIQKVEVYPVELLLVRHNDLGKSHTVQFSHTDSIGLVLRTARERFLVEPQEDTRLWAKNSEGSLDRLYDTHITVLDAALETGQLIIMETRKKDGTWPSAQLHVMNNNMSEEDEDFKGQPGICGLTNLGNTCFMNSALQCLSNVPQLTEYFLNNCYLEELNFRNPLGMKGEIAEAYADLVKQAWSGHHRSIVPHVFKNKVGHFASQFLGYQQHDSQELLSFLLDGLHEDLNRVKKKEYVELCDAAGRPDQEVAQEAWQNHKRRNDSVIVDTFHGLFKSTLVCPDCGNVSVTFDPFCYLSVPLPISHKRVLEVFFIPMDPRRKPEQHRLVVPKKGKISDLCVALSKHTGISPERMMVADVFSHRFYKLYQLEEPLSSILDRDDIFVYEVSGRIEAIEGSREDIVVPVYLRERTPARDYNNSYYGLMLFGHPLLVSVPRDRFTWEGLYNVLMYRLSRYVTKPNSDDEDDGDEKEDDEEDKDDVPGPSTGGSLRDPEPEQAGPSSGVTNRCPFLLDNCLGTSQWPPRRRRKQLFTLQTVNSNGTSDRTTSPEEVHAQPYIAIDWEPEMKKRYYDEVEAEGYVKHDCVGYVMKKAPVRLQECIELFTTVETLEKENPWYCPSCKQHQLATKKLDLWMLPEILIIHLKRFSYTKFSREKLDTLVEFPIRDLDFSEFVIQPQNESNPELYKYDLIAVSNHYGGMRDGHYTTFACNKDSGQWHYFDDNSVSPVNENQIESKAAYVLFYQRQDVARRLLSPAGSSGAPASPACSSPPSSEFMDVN
How it was run: as §1

[5] = molecular target: T1, UniProt Q5T2D3
T1 sequence (whole entry): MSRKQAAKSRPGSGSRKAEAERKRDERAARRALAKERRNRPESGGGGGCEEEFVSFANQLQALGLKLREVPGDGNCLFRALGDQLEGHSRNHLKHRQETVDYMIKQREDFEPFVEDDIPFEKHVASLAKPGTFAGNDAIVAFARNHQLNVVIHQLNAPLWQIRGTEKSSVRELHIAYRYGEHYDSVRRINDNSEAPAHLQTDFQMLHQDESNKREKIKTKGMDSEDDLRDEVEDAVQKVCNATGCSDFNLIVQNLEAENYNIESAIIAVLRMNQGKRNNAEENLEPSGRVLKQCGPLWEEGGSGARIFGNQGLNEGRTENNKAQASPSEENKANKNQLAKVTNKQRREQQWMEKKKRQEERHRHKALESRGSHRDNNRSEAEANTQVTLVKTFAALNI
How it was run: as §1

[6] = molecular target: T2, UniProt Q8TE49
T2 sequence (whole entry): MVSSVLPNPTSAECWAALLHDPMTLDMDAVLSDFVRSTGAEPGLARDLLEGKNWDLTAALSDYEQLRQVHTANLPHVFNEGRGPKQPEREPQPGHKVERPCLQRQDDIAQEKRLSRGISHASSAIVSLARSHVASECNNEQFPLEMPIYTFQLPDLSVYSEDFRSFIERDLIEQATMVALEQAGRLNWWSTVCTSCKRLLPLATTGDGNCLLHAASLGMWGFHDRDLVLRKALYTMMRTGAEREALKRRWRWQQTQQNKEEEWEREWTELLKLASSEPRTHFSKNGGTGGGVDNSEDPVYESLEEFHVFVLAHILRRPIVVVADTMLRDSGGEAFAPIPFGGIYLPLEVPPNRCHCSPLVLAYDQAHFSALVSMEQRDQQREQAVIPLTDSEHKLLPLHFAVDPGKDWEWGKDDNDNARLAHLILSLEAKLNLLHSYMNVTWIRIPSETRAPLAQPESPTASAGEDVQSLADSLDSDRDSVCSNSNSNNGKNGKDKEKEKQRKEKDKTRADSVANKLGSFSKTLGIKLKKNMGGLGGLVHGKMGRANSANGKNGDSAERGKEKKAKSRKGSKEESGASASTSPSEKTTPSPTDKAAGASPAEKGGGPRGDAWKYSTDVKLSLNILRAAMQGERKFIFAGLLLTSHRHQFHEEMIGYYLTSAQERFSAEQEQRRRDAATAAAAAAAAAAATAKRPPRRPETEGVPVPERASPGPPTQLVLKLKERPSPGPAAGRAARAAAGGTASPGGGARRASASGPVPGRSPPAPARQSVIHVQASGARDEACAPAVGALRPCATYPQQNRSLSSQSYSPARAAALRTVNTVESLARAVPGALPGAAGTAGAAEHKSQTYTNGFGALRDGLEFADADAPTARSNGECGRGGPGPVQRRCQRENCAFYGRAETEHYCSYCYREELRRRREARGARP
How it was run: as §1

[7] = molecular target: T3, UniProt Q9P2H5
T3 sequence (whole entry): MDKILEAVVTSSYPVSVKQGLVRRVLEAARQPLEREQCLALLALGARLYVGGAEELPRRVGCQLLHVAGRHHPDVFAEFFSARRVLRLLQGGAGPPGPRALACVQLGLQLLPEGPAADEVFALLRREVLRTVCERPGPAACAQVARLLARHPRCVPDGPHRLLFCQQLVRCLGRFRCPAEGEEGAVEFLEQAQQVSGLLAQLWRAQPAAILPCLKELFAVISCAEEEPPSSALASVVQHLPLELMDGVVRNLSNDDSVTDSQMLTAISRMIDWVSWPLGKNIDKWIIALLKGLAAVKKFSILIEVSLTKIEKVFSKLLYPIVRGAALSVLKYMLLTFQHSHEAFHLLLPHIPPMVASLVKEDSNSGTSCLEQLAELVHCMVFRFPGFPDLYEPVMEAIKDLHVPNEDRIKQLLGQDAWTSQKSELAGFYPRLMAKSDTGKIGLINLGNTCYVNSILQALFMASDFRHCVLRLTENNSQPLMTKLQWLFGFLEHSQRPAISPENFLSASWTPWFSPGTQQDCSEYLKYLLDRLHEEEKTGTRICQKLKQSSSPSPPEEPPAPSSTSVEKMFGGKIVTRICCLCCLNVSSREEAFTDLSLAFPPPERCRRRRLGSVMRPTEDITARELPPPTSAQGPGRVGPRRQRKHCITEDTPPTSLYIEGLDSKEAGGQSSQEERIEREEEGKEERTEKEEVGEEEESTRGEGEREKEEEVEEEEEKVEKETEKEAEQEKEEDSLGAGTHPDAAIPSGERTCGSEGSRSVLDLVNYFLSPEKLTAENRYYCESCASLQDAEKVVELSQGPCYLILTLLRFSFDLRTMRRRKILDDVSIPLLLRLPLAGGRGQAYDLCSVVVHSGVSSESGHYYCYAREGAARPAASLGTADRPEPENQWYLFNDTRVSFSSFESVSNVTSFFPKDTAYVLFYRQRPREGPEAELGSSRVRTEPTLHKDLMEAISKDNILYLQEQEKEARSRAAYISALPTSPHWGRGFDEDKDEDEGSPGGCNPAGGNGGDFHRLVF
How it was run: as §1

[8] = molecular target: T4, UniProt Q9UGI0
T4 sequence (whole entry): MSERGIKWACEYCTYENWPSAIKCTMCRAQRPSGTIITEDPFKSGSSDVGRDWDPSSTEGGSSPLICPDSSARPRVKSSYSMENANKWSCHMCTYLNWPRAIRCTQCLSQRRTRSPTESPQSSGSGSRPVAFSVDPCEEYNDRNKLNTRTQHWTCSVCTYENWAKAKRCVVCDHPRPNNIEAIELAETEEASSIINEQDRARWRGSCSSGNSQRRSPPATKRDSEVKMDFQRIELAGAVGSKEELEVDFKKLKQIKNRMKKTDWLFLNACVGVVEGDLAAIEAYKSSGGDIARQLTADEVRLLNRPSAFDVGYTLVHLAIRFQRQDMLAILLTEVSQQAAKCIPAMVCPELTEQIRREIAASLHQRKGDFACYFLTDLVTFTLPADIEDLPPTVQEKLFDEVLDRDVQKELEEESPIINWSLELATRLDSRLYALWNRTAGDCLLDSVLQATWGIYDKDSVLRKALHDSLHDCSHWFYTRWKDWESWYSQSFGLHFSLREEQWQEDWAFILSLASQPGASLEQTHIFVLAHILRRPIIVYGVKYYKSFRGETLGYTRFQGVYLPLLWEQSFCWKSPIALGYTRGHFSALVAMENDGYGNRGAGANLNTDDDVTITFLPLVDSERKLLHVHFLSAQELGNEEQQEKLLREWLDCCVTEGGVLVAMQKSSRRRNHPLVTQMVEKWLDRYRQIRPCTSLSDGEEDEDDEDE
How it was run: as §1

[9] = molecular target: T5, YOD1 (UniProt Q5VVQ6)
T5 sequence (whole entry): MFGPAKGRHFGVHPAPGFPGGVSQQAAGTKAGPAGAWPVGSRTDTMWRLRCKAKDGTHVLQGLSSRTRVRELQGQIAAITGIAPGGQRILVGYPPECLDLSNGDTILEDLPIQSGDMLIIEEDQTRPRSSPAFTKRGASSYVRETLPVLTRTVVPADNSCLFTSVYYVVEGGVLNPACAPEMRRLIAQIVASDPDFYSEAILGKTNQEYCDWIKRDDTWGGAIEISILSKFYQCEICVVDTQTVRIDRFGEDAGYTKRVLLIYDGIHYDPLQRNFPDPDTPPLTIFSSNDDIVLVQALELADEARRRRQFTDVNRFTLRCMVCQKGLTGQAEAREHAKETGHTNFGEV
How it was run: as §1

Measured: log2 ratio of Biotin-Ahx-Ub-VS probe labelling

CS(=O)(=O)c1ccc(CNC(=O)CCl)cc1
inactive: [1] -0.103 | [2] -0.101 | [3] -0.143 | [4] -0.0799 | [5] -0.383 | [6] -0.563 | [7] 0.0147 | [8] -0.189 | [9] -0.172
